# According to PMC11006913:
# Changes are numbered by the printed parent chain.
# Columns and labels:
# Assay in all cases: PBM; 200 nM protein, PBS
# Settings in all cases: dsDNA, one strand shown
# SIX6 [1] = target: T1, SIX6 (Homo sapiens, UniProt O95475 114-200, L167I)
# T1 sequence: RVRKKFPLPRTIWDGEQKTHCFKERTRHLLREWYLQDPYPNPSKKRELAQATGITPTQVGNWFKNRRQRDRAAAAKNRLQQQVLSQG
# SIX6 [2] = target: T2, SIX6 (Homo sapiens, UniProt O95475 114-200, L143V)
# T2 sequence: T1 sequence with L30V, I54L
# SIX6 [3] = target: T3, SIX6 (Homo sapiens, UniProt O95475 114-200, H141N)
# T3 sequence: T1 sequence with H28N, I54L
# SIX6 [4] = target: T4, SIX6 (Homo sapiens, UniProt O95475 114-200, T165P)
# T4 sequence: T1 sequence with T52P, I54L
# SIX6 [5] = target: T5, SIX6 (Homo sapiens, UniProt O95475 114-200, L167M)
# T5 sequence: T1 sequence with I54M
# SIX6 [6] = target: T6, SIX6 (Homo sapiens, UniProt O95475 114-200, L143M)
# T6 sequence: T1 sequence with L30M, I54L
# SIX6 [7] = target: T7, SIX6 (Homo sapiens, UniProt O95475 114-200, L143I)
# T7 sequence: T1 sequence with L30I, I54L
# SIX6 [8] = target: T8, SIX6 (Homo sapiens, UniProt O95475 114-200, T165G)
# T8 sequence: T1 sequence with T52G, I54L
# SIX6 [9] = target: T9, SIX6 (Homo sapiens, UniProt O95475 114-200, T139Q)
# T9 sequence: T1 sequence with T26Q, I54L
# SIX6 [10] = target: T10, SIX6 (Homo sapiens, UniProt O95475 114-200, T165A)
# T10 sequence: T1 sequence with T52A, I54L
# SIX6 [11] = target: T11, SIX6 (Homo sapiens, UniProt O95475 114-200, L167V)
# T11 sequence: T1 sequence with I54V
# SIX6 [12] = target: T12, SIX6 (Homo sapiens, UniProt O95475 114-200)
# T12 sequence: T1 sequence with I54L
# SIX6 [13] = target: T13, SIX6 (Homo sapiens, UniProt O95475 114-200, T165I)
# T13 sequence: T1 sequence with T52I, I54L
Sequence,binding signal (SIX6 [1]),binding signal (SIX6 [2]),binding signal (SIX6 [3]),binding signal (SIX6 [4]),binding signal (SIX6 [5]),binding signal (SIX6 [6]),binding signal (SIX6 [7]),binding signal (SIX6 [8]),binding signal (SIX6 [9]),binding signal (SIX6 [10]),binding signal (SIX6 [11]),binding signal (SIX6 [12]),binding signal (SIX6 [13])
AAGTATCA,"11.3 upbm affinity estimate (log intensity, higher = more binding, comparable within an allelic series)","10.3 upbm affinity estimate (log intensity, higher = more binding, comparable within an allelic series)","11.2 upbm affinity estimate (log intensity, higher = more binding, comparable within an allelic series)","9.85 upbm affinity estimate (log intensity, higher = more binding, comparable within an allelic series)","10.6 upbm affinity estimate (log intensity, higher = more binding, comparable within an allelic series)","11 upbm affinity estimate (log intensity, higher = more binding, comparable within an allelic series)","10.3 upbm affinity estimate (log intensity, higher = more binding, comparable within an allelic series)","11.2 upbm affinity estimate (log intensity, higher = more binding, comparable within an allelic series)","11.1 upbm affinity estimate (log intensity, higher = more binding, comparable within an allelic series)","11.2 upbm affinity estimate (log intensity, higher = more binding, comparable within an allelic series)","11 upbm affinity estimate (log intensity, higher = more binding, comparable within an allelic series)","10.9 upbm affinity estimate (log intensity, higher = more binding, comparable within an allelic series)","11 upbm affinity estimate (log intensity, higher = more binding, comparable within an allelic series)"
GAGTATCA,"11.2 upbm affinity estimate (log intensity, higher = more binding, comparable within an allelic series)","10.2 upbm affinity estimate (log intensity, higher = more binding, comparable within an allelic series)","11.3 upbm affinity estimate (log intensity, higher = more binding, comparable within an allelic series)","9.54 upbm affinity estimate (log intensity, higher = more binding, comparable within an allelic series)","10.6 upbm affinity estimate (log intensity, higher = more binding, comparable within an allelic series)","10.9 upbm affinity estimate (log intensity, higher = more binding, comparable within an allelic series)","10.3 upbm affinity estimate (log intensity, higher = more binding, comparable within an allelic series)","11.3 upbm affinity estimate (log intensity, higher = more binding, comparable within an allelic series)","11.2 upbm affinity estimate (log intensity, higher = more binding, comparable within an allelic series)","11.2 upbm affinity estimate (log intensity, higher = more binding, comparable within an allelic series)","11 upbm affinity estimate (log intensity, higher = more binding, comparable within an allelic series)","10.9 upbm affinity estimate (log intensity, higher = more binding, comparable within an allelic series)","11.1 upbm affinity estimate (log intensity, higher = more binding, comparable within an allelic series)"
GGCCGGAA,"9.02 upbm affinity estimate (log intensity, higher = more binding, comparable within an allelic series)","8.91 upbm affinity estimate (log intensity, higher = more binding, comparable within an allelic series)","8.94 upbm affinity estimate (log intensity, higher = more binding, comparable within an allelic series)","9.01 upbm affinity estimate (log intensity, higher = more binding, comparable within an allelic series)","8.98 upbm affinity estimate (log intensity, higher = more binding, comparable within an allelic series)","9 upbm affinity estimate (log intensity, higher = more binding, comparable within an allelic series)","8.95 upbm affinity estimate (log intensity, higher = more binding, comparable within an allelic series)","8.98 upbm affinity estimate (log intensity, higher = more binding, comparable within an allelic series)","9.04 upbm affinity estimate (log intensity, higher = more binding, comparable within an allelic series)","8.94 upbm affinity estimate (log intensity, higher = more binding, comparable within an allelic series)","9.02 upbm affinity estimate (log intensity, higher = more binding, comparable within an allelic series)","8.92 upbm affinity estimate (log intensity, higher = more binding, comparable within an allelic series)","8.95 upbm affinity estimate (log intensity, higher = more binding, comparable within an allelic series)"
CGCCCACC,"9.03 upbm affinity estimate (log intensity, higher = more binding, comparable within an allelic series)","9.02 upbm affinity estimate (log intensity, higher = more binding, comparable within an allelic series)","9.04 upbm affinity estimate (log intensity, higher = more binding, comparable within an allelic series)","9.15 upbm affinity estimate (log intensity, higher = more binding, comparable within an allelic series)","9.04 upbm affinity estimate (log intensity, higher = more binding, comparable within an allelic series)","9.02 upbm affinity estimate (log intensity, higher = more binding, comparable within an allelic series)","9.17 upbm affinity estimate (log intensity, higher = more binding, comparable within an allelic series)","9.11 upbm affinity estimate (log intensity, higher = more binding, comparable within an allelic series)","9.21 upbm affinity estimate (log intensity, higher = more binding, comparable within an allelic series)","9.07 upbm affinity estimate (log intensity, higher = more binding, comparable within an allelic series)","9.06 upbm affinity estimate (log intensity, higher = more binding, comparable within an allelic series)","9.1 upbm affinity estimate (log intensity, higher = more binding, comparable within an allelic series)","9.03 upbm affinity estimate (log intensity, higher = more binding, comparable within an allelic series)"
GGCGACCC,"8.98 upbm affinity estimate (log intensity, higher = more binding, comparable within an allelic series)","8.85 upbm affinity estimate (log intensity, higher = more binding, comparable within an allelic series)","9.03 upbm affinity estimate (log intensity, higher = more binding, comparable within an allelic series)","8.9 upbm affinity estimate (log intensity, higher = more binding, comparable within an allelic series)","8.99 upbm affinity estimate (log intensity, higher = more binding, comparable within an allelic series)","9.09 upbm affinity estimate (log intensity, higher = more binding, comparable within an allelic series)","8.97 upbm affinity estimate (log intensity, higher = more binding, comparable within an allelic series)","9.01 upbm affinity estimate (log intensity, higher = more binding, comparable within an allelic series)","9.15 upbm affinity estimate (log intensity, higher = more binding, comparable within an allelic series)","9.04 upbm affinity estimate (log intensity, higher = more binding, comparable within an allelic series)","8.91 upbm affinity estimate (log intensity, higher = more binding, comparable within an allelic series)","9.01 upbm affinity estimate (log intensity, higher = more binding, comparable within an allelic series)","9.02 upbm affinity estimate (log intensity, higher = more binding, comparable within an allelic series)"
AGGTATCA,"11.7 upbm affinity estimate (log intensity, higher = more binding, comparable within an allelic series)","10.6 upbm affinity estimate (log intensity, higher = more binding, comparable within an allelic series)","11.8 upbm affinity estimate (log intensity, higher = more binding, comparable within an allelic series)","9.9 upbm affinity estimate (log intensity, higher = more binding, comparable within an allelic series)","11 upbm affinity estimate (log intensity, higher = more binding, comparable within an allelic series)","11.4 upbm affinity estimate (log intensity, higher = more binding, comparable within an allelic series)","10.7 upbm affinity estimate (log intensity, higher = more binding, comparable within an allelic series)","11.8 upbm affinity estimate (log intensity, higher = more binding, comparable within an allelic series)","11.6 upbm affinity estimate (log intensity, higher = more binding, comparable within an allelic series)","11.7 upbm affinity estimate (log intensity, higher = more binding, comparable within an allelic series)","11.5 upbm affinity estimate (log intensity, higher = more binding, comparable within an allelic series)","11.4 upbm affinity estimate (log intensity, higher = more binding, comparable within an allelic series)","11.5 upbm affinity estimate (log intensity, higher = more binding, comparable within an allelic series)"
